Test results reported in PubChem BioAssay (EPA / NIEHS).
Records with an inconclusive call do not appear. Active and inactive are the calls of the source. How the source made its calls, unless noted: active means hit-call score of the fitted dose curve at least 0.9, where 1 is the maximum; inconclusive means response in the unintended direction; inactive means score below 0.9.

Assays:
[1] = CCTE_Harrill_HTTr_Apoptosis_DMEM_12hr: (Pilot) CCTE's 12-hour Apoptosis Assessment for the High-Throughput Transcriptomics (HTTr) Platform, in MCF-7 cells cultured in DMEM + 10% fetal bovine serum, Harrill Lab (AID 2283982; active means hit-call score of the fitted dose curve at least 0.9, where 1 is the maximum; inactive means score below 0.9)
Procedure, shortened: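 Caspase-3/7 activity was measured by high-content imaging (CellEvent Caspase 3/7 Green) after a 12-hour exposure of MCF-7 cells grown in DMEM with 10% FBS. Eight-point concentration series, fitted bidirectionally against vehicle.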

[2] = CCTE_Harrill_HTTr_Apoptosis_DMEM_24hr: (Pilot) CCTE's 24-hour Apoptosis Assessment for the High-Throughput Transcriptomics (HTTr) Platform, in MCF-7 cells cultured in DMEM + 10% fetal bovine serum, Harrill Lab (AID 2283983; active means hit-call score of the fitted dose curve at least 0.9, where 1 is the maximum; inactive means score below 0.9)
Procedure, shortened: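 Caspase-3/7 activity read by high-content imaging (CellEvent Green reagent) 24 h after dosing. MCF-7 cells grown in DMEM with 10% FBS received an eight-point concentration series; fits were bidirectional versus DMSO.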

[3] = CCTE_Harrill_HTTr_Apoptosis_PRF_DMEM_6hr: (Pilot) CCTE's 6-hour Apoptosis Assessment for the High-Throughput Transcriptomics (HTTr) Platform, in MCF-7 cells cultured phenol red-free DMEM + 10% charcoal-stripped fetal bovine serum, Harrill Lab (AID 2283984; active means hit-call score of the fitted dose curve at least 0.9, where 1 is the maximum; inactive means score below 0.9)
Procedure, shortened: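 Caspase-3/7 activity (CellEvent Green) read by high-content imaging 6 h after dosing, eight concentrations. Cells: MCF-7, phenol red-free DMEM with 10% charcoal-stripped serum. Curves fit both directions against DMSO.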

[4] = CCTE_Harrill_HTTr_Apoptosis_PRF_DMEM_12hr: (Pilot) CCTE's 12-hour Apoptosis Assessment for the High-Throughput Transcriptomics (HTTr) Platform, in MCF-7 cells cultured in phenol red-free DMEM + 10% charcoal-stripped fetal bovine serum, Harrill Lab (AID 2283985; active means hit-call score of the fitted dose curve at least 0.9, where 1 is the maximum; inactive means score below 0.9)
From the text: This is a cell-based assay that evaluates apoptosis using high content imaging to evaluate activation of caspase-3/7 using the CellEvent Caspase 3/7 Green detection reagent in 384-well format.One of seven assay components measured from the CCTE_Harrill_HTTr_Apoptosis assay. This was part of a pilot experiment. This is a cell-based assay that evaluates apoptosis in MCF-7 cells cultured in phenol red-free DMEM + 10% charcoal-stripped fetal bovine serum. High content imaging is used to evaluate activation of caspase-3/7 using the CellEvent Caspase 3/7 Green detection reagent. Measurements are taken at 12 hours after chemical dosing in 384-well format.The assay component endpoint CCTE_Harrill_HTTr_Apoptosis_PRF_DMEM_12hr was analyzed with bidirectional fitting relation to DMSO as the negative control and baseline of activity. Using a type of viability reporter, gain-of-signal activity can be used to evaluate activation of caspase-3/7 using the CellEvent Caspase 3/7 Green detection reagent to understand changes in apoptosis. To generalize the intended target to other relatable targets, this assay endpoint is annotated to cell cycle, where the subfamily is apoptosis.
Chemicals were tested in MCF7 cells in an eight point dilution series with a twelve hour exposure duration.

[5] = CCTE_Harrill_HTTr_Apoptosis_PRF_DMEM_24hr: (Pilot) CCTE's 24-hour Apoptosis Assessment for the High-Throughput Transcriptomics (HTTr) Platform, in MCF-7 cells cultured in phenol red-free DMEM + 10% charcoal-stripped fetal bovine serum, Harrill Lab (AID 2283986; active means hit-call score of the fitted dose curve at least 0.9, where 1 is the maximum; inactive means score below 0.9)
Procedure, shortened: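 Eight concentrations tested for 24 h on MCF-7 grown in charcoal-stripped serum, phenol red-free DMEM. High content imaging of CellEvent Caspase 3/7 Green signal gives apoptosis read-out, fitted both ways relative to DMSO.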

[6] = biological target: Nucleoli Translocation, AR (gene 367) (UniProt P10275); assay: UPITT_HCI_U2OS_AR_TIF2_Nucleoli_Antagonist: University of Pittsburgh U2OS Androgen Receptor-Transcriptional Intermediary Factor 2 (AR-TIF2) Antagonism High Content Imaging Assay for Nucleoli Translocation (AID 2283997)
Procedure, shortened: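 An antagonist-mode imaging screen: engineered U2OS (AR-RFP, TIF2-GFP) exposed to 20 uM compound, 0.2% DMSO. Activity reflects nucleolar red fluorescence change relative to DHT baseline.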

[7] = biological target: Ratio of Nucleoli Translocation and Cytoplasm, AR (gene 367) (UniProt P10275); assay: UPITT_HCI_U2OS_AR_TIF2_Nucleoli_Cytoplasm_Ratio_Antagonist: University of Pittsburgh U2OS Androgen Receptor-Transcriptional Intermediary Factor 2 (AR-TIF2) Antagonism High Content Imaging Assay for Ratio of Nucleoli Translocation and Cytoplasm (AID 2283999);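 further: antagonists lower the DHT-driven ratio of nucleolar to cytoplasmic red signal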
Procedure, shortened: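 High-content imaging of red fluorescence ratio, nucleoli versus cytoplasm, in U2OS expressing AR-RFP and TIF2-GFP, fitted relative to DHT. Compounds tested once at 20 uM final, then 0.195 to 50 uM final in serial dilution.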

[8] = biological target: Nucleoli Translocation, AR (gene 367) (UniProt P10275); assay: UPITT_HCI_U2OS_AR_TIF2_Nucleoli_Agonist: University of Pittsburgh U2OS Androgen Receptor-Transcriptional Intermediary Factor 2 (AR-TIF2) Agonism High Content Imaging Assay for Nucleoli Translocation (AID 2283998)
Procedure, shortened: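 RFP-AR / GFP-TIF2 cells; cpds diluted in serum-free medium; single-point screen 20 uM final (0.2% DMSO), actives confirmed in triplicate; conc-response 0.195–50 uM final (0.5% DMSO). Readout: nucleolar red fluorescence, positive direction vs DMSO.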

[9] = biological target: Ratio of Nucleoli Translocation and Cytoplasm, AR (gene 367) (UniProt P10275); assay: UPITT_HCI_U2OS_AR_TIF2_Nucleoli_Cytoplasm_Ratio_Agonist: University of Pittsburgh U2OS Androgen Receptor-Transcriptional Intermediary Factor 2 (AR-TIF2) Agonism High Content Imaging Assay for Ratio of Nucleoli Translocation and Cytoplasm (AID 2284000);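 further: hits raise the red nucleolar to cytoplasm ratio above vehicle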
Procedure, shortened: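 Primary screen at 20 uM final (0.2% DMSO), then triplicate confirmation and dose-response from 0.195 to 50 uM final (0.5% DMSO). Cells: U2OS with AR-RFP and TIF2-GFP. Endpoint is the nucleoli/cytoplasm red-fluorescence ratio, gain-of-signal vs DMSO.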

Measured: AC50

Sequence of Ratio of Nucleoli Translocation and Cytoplasm, AR (gene 367) (P10275 whole entry, looked up): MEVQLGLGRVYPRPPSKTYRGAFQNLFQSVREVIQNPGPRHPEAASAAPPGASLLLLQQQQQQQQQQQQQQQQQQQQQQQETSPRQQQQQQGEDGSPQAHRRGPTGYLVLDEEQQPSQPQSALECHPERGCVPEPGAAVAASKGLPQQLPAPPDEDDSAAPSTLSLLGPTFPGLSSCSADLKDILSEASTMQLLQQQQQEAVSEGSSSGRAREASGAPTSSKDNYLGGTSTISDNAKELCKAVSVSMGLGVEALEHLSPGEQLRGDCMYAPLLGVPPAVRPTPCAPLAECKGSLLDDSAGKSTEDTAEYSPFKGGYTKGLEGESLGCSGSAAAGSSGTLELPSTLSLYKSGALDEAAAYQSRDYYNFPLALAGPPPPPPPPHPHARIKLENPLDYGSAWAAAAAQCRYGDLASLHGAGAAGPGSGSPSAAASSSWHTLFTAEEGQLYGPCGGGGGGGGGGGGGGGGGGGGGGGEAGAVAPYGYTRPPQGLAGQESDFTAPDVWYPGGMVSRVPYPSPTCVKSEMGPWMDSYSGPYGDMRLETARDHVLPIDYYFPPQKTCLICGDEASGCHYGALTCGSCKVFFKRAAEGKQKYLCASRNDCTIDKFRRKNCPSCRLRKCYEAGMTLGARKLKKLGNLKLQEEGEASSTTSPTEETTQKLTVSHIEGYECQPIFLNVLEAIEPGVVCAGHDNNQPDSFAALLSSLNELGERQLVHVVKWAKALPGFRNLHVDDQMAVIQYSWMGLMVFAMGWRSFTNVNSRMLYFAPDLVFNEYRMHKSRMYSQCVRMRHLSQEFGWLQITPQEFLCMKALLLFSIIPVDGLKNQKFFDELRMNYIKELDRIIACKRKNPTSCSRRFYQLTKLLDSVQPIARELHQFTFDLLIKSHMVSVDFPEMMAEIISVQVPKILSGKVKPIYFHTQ
Sequence of Nucleoli Translocation, AR (gene 367) (P10275 whole entry, looked up): as above

COC(=O)N(OC)c1ccccc1COc1ccn(-c2ccc(Cl)cc2)n1
inactive: [1] | [2] | [3] | [4] | [5]

CO/C=C(/C(=O)OC)c1ccccc1Oc1cc(Oc2ccccc2C#N)ncn1
inactive: [6] | [7]

N#CC(CCc1ccc(Cl)cc1)(Cn1cncn1)c1ccccc1 (stereo unspecified)
inactive: [6] | [8] | [7] | [9]

CCOC(=O)CC(SP(=S)(OC)OC)C(=O)OCC (stereo unspecified)
active: [6] 50 µM | [7] 69.2 µM
inactive: [9]

CCCCNC(=O)n1c(NC(=O)OC)nc2ccccc21
inactive: [6] | [8] | [9]

CCNc1nc(Cl)nc(NCC)n1
inactive: [1] | [2] | [3] | [4] | [5]

CCNc1nc(Cl)nc(NC(C)C)n1
inactive: [1] | [2] | [3] | [4] | [5]

CS/C(C)=N/OC(=O)N(C)SN(C)C(=O)O/N=C(\C)SC
active: [6] 21.7 µM | [8] 70.8 µM | [7] 13.8 µM | [9] 84.1 µM

CC1=C(C(=O)Nc2ccccc2)SCCO1
inactive: [6]

O=C(Nc1ccccc1)Nc1ccnc(Cl)c1
active: [8] 84.5 µM
inactive: [7] | [9]

C=CC1(C)OC(=O)N(c2cc(Cl)cc(Cl)c2)C1=O (stereo unspecified)
inactive: [1] | [2] | [3] | [4] | [5]

CCCC1COC(Cn2cncn2)(c2ccc(Cl)cc2Cl)O1 (stereo unspecified)
inactive: [1] | [2] | [3] | [4] | [5] | [7]
active: [8] 92.8 µM | [9] 89.2 µM

Cc1cc(Cl)ccc1OCC(=O)O
inactive: [8] | [7] | [9]
